Screening results from PubChem.
Compounds with a hit are over-represented: about 0.93% of the library has one in this group of screens.
CtBP-E1A inh: CtBP/E1A binding inhibition; AlphaScreen GST-E1A/His-CtBP binding, 1536-well; active compounds read low; activity change, % (concentration not given with the values); actives 0.49% (n = 340,000)
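Protein mix (5X: 125 nM each GST-E1A, His-CtBP) was incubated with pinned compound 2 h at 37 deg C in dark, in 50 mM Tris pH 8.0 buffer with 300 mM NaCl. Glutathione donor and nickel acceptor beads followed; AlphaScreen signal read after 1 h.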
MBNL1 CUG block: inhibitors of human MBNL1 binding to CUG repeat RNA | TR-FRET MBNL1-His/biotin-(CUG)12 binding, 665/545 ratio | Potency, µM (top dose mostly 57.5 µM), without a hit: at the highest dose activity change, negative = inhibition, usual class: inhibitors | actives 0.036% (n = 280,000) | AID 2675; active = well fitted inhibition curve with a large enough effect in the signal ratio, with a control signal flat, not every such curve was filed as active; inconclusive = small, poorly fitted or top-dose-only effect, or effect the other way, or a change in a side signal; inactive = no such curve, though single readings can be large or run the other way; the % refers to the signal ratio; also: potency is read from the fitted curve at half-maximal effect
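MBNL1-His + Biotin-(CUG)12, cpd titration 92 nM–58 uM; Tb anti-His Ab 0.055 ng/ul, SA-XL665 5 nM (final); 60 min RT; ratiometric 665/545 nm, Ex 340 nm; normalized to buffer and full-complex controls.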
Six1-Eya2 inh: inhibitors of human Six1/Eya2 interaction; activity change, % (test concentration not listed); actives 0.56% (n = 360,000); AlphaScreen GST-Six1/His-Eya2 binding, biochemical; active compounds read low; Q15475+O00167; AID 651725
Target sequence (O00167 whole entry, looked up): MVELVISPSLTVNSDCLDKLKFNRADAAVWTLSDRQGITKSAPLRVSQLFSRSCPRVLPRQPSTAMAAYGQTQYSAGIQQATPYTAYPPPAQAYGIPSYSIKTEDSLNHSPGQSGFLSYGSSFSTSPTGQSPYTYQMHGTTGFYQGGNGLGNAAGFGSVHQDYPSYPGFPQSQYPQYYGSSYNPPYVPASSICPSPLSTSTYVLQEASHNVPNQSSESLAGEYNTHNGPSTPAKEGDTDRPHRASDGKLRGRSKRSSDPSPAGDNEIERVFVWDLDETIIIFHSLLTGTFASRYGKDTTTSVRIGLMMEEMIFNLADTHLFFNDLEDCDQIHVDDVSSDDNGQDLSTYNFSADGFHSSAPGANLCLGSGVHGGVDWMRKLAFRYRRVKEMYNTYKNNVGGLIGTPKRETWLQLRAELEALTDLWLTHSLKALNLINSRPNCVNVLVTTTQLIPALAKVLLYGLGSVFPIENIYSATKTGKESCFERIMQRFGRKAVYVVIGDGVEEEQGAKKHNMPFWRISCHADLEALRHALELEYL
Target sequence (Q15475 whole entry, looked up): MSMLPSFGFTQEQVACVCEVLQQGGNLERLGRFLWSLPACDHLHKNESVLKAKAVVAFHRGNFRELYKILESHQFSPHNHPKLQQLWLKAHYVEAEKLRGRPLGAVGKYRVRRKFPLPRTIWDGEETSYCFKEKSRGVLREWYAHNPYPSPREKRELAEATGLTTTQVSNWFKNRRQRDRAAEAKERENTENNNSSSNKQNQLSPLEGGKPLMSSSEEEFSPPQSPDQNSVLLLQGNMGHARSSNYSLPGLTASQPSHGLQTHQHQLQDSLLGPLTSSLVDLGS
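AlphaScreen with GST-Six1 and His-Eya2 (5X mix: 250 nM and 500 nM), glutathione donor and nickel acceptor beads; buffer 50 mM Tris pH 8.0, 300 mM NaCl, 1 mM TCEP; 1 h at 37 C in the dark.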
PKM2 act: activators of human pyruvate kinase M2; actives 0.34% (n = 260,000); AID 1631; P14618; Potency, µM (doses to about 57.5 µM), for inactives: at the highest dose activation, most hits filed as activators; purified PKM2, Kinase-Glo ATP luminescence, activation; response scale: 0% is enzyme alone, no compound; active = well fitted activation curve with a large enough effect; inconclusive = small, poorly fitted or top-dose-only effect; inactive = no such curve, though single readings can be large or run the other way; also: potency is read from the fitted curve at half-maximal effect; nearly all actives have a fitted effect of over 55% in size
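Kinase-Glo luminescence reports ATP generated from ADP (0.1 mM) and PEP (0.5 mM) by purified hPK-M2 after 1 h at room temperature, pH 7.2 imidazole buffer; intermediate enzyme activity allows detecting inhibitors and activators.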
* = called active by the depositor; [ ] = another dose, or the depositor's remark. Rule as the data show it, unless noted: active = activity change below about -65%; inconclusive = mostly about -30% to -63%; inactive = weaker than that. % is scaled to controls: 0 for no effect and ±100 for the full control effect.

`O=C(O)CSCC(=O)N1CCN(S(=O)(=O)c2ccccc2)CC1` gave CtBP-E1A inh 22, MBNL1 CUG block -3%, Six1-Eya2 inh 5 and PKM2 act -1%.
Cc1ccccc1-c1csc(C(O)c2cccnc2)n1 (configuration not stated) was read as CtBP-E1A inh 2 and Six1-Eya2 inh 7.
Screening CCOc1ccc(CN2CCN(C(=O)c3ccccc3)CC2)cc1 returned CtBP-E1A inh 33, MBNL1 CUG block 13%, Six1-Eya2 inh 27 and PKM2 act 1%.
`CC(C)[C@H](NC(=O)c1ccccc1Cl)C(=O)Nc1nc(-c2ccccn2)cs1` gave CtBP-E1A inh -83*, MBNL1 CUG block -1%, Six1-Eya2 inh -80* and PKM2 act -23%.
`NC(c1csc(Nc2cc(Oc3ccccc3)ncn2)n1)c1ccccc1Cl` (configuration not stated) gave CtBP-E1A inh inconclusive and Six1-Eya2 inh -26.
For CCOC(=O)c1oc2c(c1C)/C(=N/O)CCC2 the results were CtBP-E1A inh -3, MBNL1 CUG block -17%, Six1-Eya2 inh -83* and PKM2 act -5%.
For Oc1c(C(c2ccccn2)N2CCCCC2)cc(Cl)c2cccnc12 (configuration not stated) the results were CtBP-E1A inh -93*, MBNL1 CUG block 16%, Six1-Eya2 inh -92* and PKM2 act 3%.
`Cc1occc1-c1nnc(SCC(=O)N2CCOCC2)n1Cc1ccco1` gave CtBP-E1A inh -3, MBNL1 CUG block -7%, Six1-Eya2 inh 0 and PKM2 act 25µM*.
Screening COc1cc(/C=N/N(CCO)C2=NS(=O)(=O)c3ccccc32)cc(OC)c1OC returned CtBP-E1A inh -90*, MBNL1 CUG block -1% and Six1-Eya2 inh -66*.
Screening CCSc1ncc(Cl)c(C(=O)Nc2ccc(S(=O)(=O)Nc3ncccn3)cc2)n1 returned CtBP-E1A inh 2, MBNL1 CUG block 7% and Six1-Eya2 inh 10.
COc1ccc(CNC(=O)N2CCN(S(=O)(=O)c3ccc(C)cc3C)CC2)cc1 was read as CtBP-E1A inh -16, MBNL1 CUG block -6%, Six1-Eya2 inh 5 and PKM2 act 4.5µM*.
For CC1(c2ccccc2)NC(=O)N(CC(=O)Nc2nc(-c3ccccn3)cs2)C1=O (configuration not stated) the results were CtBP-E1A inh inconclusive and Six1-Eya2 inh -91*.
`Cc1nnc2sc(SCc3ccccc3)nn2c1=O` gave MBNL1 CUG block -16% and PKM2 act inconclusive.
`c1ccc(C2=NNC(c3ccccn3)=NN2)nc1` gave CtBP-E1A inh -80*, MBNL1 CUG block 7% and Six1-Eya2 inh -71*.
`O=C(Nc1nc(-c2cc(F)ccc2F)cs1)c1ccccn1` gave CtBP-E1A inh -6, MBNL1 CUG block -2%, Six1-Eya2 inh -15 and PKM2 act -2%.
CC1Nc2ncnc(N3CCc4ccccc4C3)c2N(Cc2ccccc2)C1=O (configuration not stated) was read as CtBP-E1A inh -6 and Six1-Eya2 inh -6.
For COc1ccc(CC(=O)Nc2ccc(S(=O)(=O)Nc3nccs3)cc2)cc1 the results were CtBP-E1A inh -2, MBNL1 CUG block -1%, Six1-Eya2 inh -5 and PKM2 act 14µM*.
For CCn1c(C)nc2cc(C(=O)N/N=C/c3cccc(O)c3O)ccc21 the results were CtBP-E1A inh -94*, MBNL1 CUG block 9%, Six1-Eya2 inh -80* and PKM2 act -21%.
`CCc1ccc(CN2CCC(Oc3cc(C(=O)NC4CC4)ccc3OC)CC2)cc1` gave CtBP-E1A inh 0 and Six1-Eya2 inh 0.
For CSc1cccc(NS(=O)(=O)c2ccc3c(c2)oc(=O)n3C)c1 the results were CtBP-E1A inh -1, MBNL1 CUG block -4%, Six1-Eya2 inh 1 and PKM2 act 7.9µM*.
`CC1=C/C(=C(\c2cc(C)c(O)c(Br)c2)c2ccccc2S(=O)(=O)O)C=C(Br)C1=O` gave CtBP-E1A inh -75*, MBNL1 CUG block inconclusive, Six1-Eya2 inh -92* and PKM2 act -53%[11.5 µM].
Cc1c(C(=O)N(C)C)sc2nc(-c3ccccn3)[nH]c(=O)c12 was read as CtBP-E1A inh -97*, MBNL1 CUG block inconclusive, Six1-Eya2 inh -89* and PKM2 act -5%.
For CC(=O)OCC1C2CC[C@H]3C(OCc4ccc(F)cc4C(F)(F)F)OC[C@]4(C)[C@H]3C2=C(CN4C(=O)OC(C)(C)C)[C@H](C)C1COC(C)=O (some centres not stated) the results were PKM2 act 0%.
COc1ccc(S(=O)(=O)N(C)c2ccc(C(=O)NCc3ccco3)cc2)cc1 was read as CtBP-E1A inh 0, MBNL1 CUG block 4%, Six1-Eya2 inh -6 and PKM2 act 13µM*.
